According to PubChem BioAssay AID1159580 (chemical genetic matrix, 2015):
Where “and” joins values, the source holds several entries; their conditions need not be identical. Equal entries are not always repeated. Out of some 5,500 compounds screened, about 2,000 (36%) were called active. Not shown: some 18% with an inconclusive outcome. Cut-off read from the data, not from the text of the source: active = normalized growth mostly below about 0.91 (no sharp cut-off); inconclusive = no clear call, values can overlap the other calls; inactive = mostly above about 0.92. This is one part of the list.

Experiment: chemical genetic growth profiling, strain panel (AID 1159580);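 note: tested at 20 µM; growth read once vehicle control cultures reached saturation at 30 °C; 1 = growth at the plate median or of vehicle wells; lower values mean less growth of the strain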
Details: growth OD

Measured: normalized growth

N[C@@H](Cc1cc(I)c(Oc2cc(I)c(O)c(I)c2)c(I)c1)C(=O)O
active: S. cerevisiae deletion strains, locus YCL029C, strain bik1, hits give low values 1.22 [resistant] | S. cerevisiae deletion strains, locus YDL192W, strain arf1, hits give low values 1.12 [resistant] | S. cerevisiae deletion strains, locus YDR388W, hits give low values 1.09 [resistant] | S. cerevisiae deletion strains, locus YHR079C, strain IRE1 (second series), hits give low values 1.27 [resistant] | S. cerevisiae deletion strains, locus YHR200W, strain rpn10, hits give low values 1.19 [resistant] | S. cerevisiae deletion strains, locus YIR030C, strain dcg1, hits give low values 1.13 [resistant] | S. cerevisiae deletion strains, locus YJL168C, strain set2, hits give low values 1.1 [resistant] | S. cerevisiae deletion strains, locus YLR102C, strain apc9, hits give low values 1.09 [resistant] | S. cerevisiae deletion strains, locus YLR330W, strain CHS5, hits give low values 1.13 [resistant] | S. cerevisiae deletion strains, locus YLR371W, strain rom2, hits give low values 1.2 [resistant] | S. cerevisiae deletion strains, locus YMR078C, strain ctf18, hits give low values 1.16 [resistant] | S. cerevisiae deletion strains, locus YMR223W, strain ubp8, hits give low values 1.25 [resistant] | S. cerevisiae deletion strains, locus YNL307C, strain MCK1, hits give low values 0.851 | S. cerevisiae deletion strains, locus YNR052C, strain pop2, hits give low values 1.24 [resistant] | S. cerevisiae deletion strains, locus YOL147C, strain pex11, hits give low values 1.08 [resistant] | S. cerevisiae deletion strains, locus YOR144C, strain elg1, hits give low values 1.2 [resistant] | S. cerevisiae deletion strains, locus YOR316C, strain cot1, hits give low values 1.22 [resistant] | S. cerevisiae deletion strains, locus YPR141C, strain kar3, hits give low values 1.23 [resistant] | S. cerevisiae deletion strains, locus YPR163C, strain tif3, hits give low values 1.14 [resistant] | S. cerevisiae deletion strains, locus YPR167C, strain met16, hits give low values 1.17 [resistant]
inactive: S. cerevisiae deletion strains, locus YAL013W, strain DEP1, hits give low values 1.05 | S. cerevisiae deletion strains, locus YBR021W, strain FUR4, hits give low values 1.07 | S. cerevisiae deletion strains, locus YBR229C, strain ROT2, hits give low values 1.02 | S. cerevisiae deletion strains, locus YDL035C, strain GPR1, hits give low values 1.04 | S. cerevisiae deletion strains, locus YDL074C, strain BRE1, hits give low values 1.04 | S. cerevisiae deletion strains, locus YDL101C, strain DUN1, hits give low values 1.04 | S. cerevisiae deletion strains, locus YDL134C, strain PPH21, hits give low values 1.03 | S. cerevisiae deletion strains, locus YDL185W, strain tfp1, hits give low values 1.03 | S. cerevisiae deletion strains, locus YDR101C, strain arx1, hits give low values 1.04 | S. cerevisiae deletion strains, locus YDR150W, strain NUM1, hits give low values 1.06 | S. cerevisiae deletion strains, locus YDR162C, strain NBP2, hits give low values 1.03 | S. cerevisiae deletion strains, locus YDR318W, strain mcm21, hits give low values 1 | S. cerevisiae deletion strains, locus YDR502C, strain sam2, hits give low values 1.05 | S. cerevisiae deletion strains, locus YEL061C, strain CIN8, hits give low values 1.05 | S. cerevisiae deletion strains, locus YER110C, hits give low values 1.1 | S. cerevisiae deletion strains, locus YER155C, strain BEM2, hits give low values 1.06 | S. cerevisiae deletion strains, locus YER167W, strain BCK2, hits give low values 1.01 | S. cerevisiae deletion strains, locus YGL078C, strain dbp3, hits give low values 1.01 | S. cerevisiae deletion strains, locus YGL086W, strain mad1, hits give low values 1 | S. cerevisiae deletion strains, locus YGL248W, strain PDE1, hits give low values 1.02 | S. cerevisiae deletion strains, locus YGR078C, strain PAC10, hits give low values 1.03 | S. cerevisiae deletion strains, locus YGR135W, strain pre9, hits give low values 1.04 | S. cerevisiae deletion strains, locus YGR229C, strain SMI1, hits give low values 1.03 | S. cerevisiae deletion strains, locus YGR252W, strain gcn5, hits give low values 1.17 | S. cerevisiae deletion strains, locus YHR030C, strain SLT2, hits give low values 1.02 | S. cerevisiae deletion strains, locus YHR079C, strain IRE1, hits give low values 1.05 | S. cerevisiae deletion strains, locus YHR094C, strain hxt1, hits give low values 1.04 | S. cerevisiae deletion strains, locus YHR129C, strain ARP1, hits give low values 1.04 | S. cerevisiae deletion strains, locus YIL066C, strain RNR3, hits give low values 1.01 | S. cerevisiae deletion strains, locus YIL073C, strain SPO22, hits give low values 1.07 | S. cerevisiae deletion strains, locus YIL125W, strain kgd1, hits give low values 1.04 | S. cerevisiae deletion strains, locus YJL095W, strain BCK1, hits give low values 0.994 and 1.02 | S. cerevisiae deletion strains, locus YJL134W, strain LCB3, hits give low values 1.03 | S. cerevisiae deletion strains, locus YJL187C, strain SWE1 (second series), hits give low values 1.02 | S. cerevisiae deletion strains, locus YJR043C, strain POL32, hits give low values 1.04 | S. cerevisiae deletion strains, locus YJR066W, strain TOR1, hits give low values 0.978 | S. cerevisiae deletion strains, locus YJR075W, strain HOC1, hits give low values 1.05 | S. cerevisiae deletion strains, locus YKL009W, strain mrt4, hits give low values 0.928 | S. cerevisiae deletion strains, locus YKL068W, hits give low values 0.963 | S. cerevisiae deletion strains, locus YKL085W, strain MDH1 (second series), hits give low values 0.995 | S. cerevisiae deletion strains, locus YKL085W, strain MDH1, hits give low values 0.995 | S. cerevisiae deletion strains, locus YKL190W, strain CNB1, hits give low values 1.04 | S. cerevisiae deletion strains, locus YKR001C, strain vps1, hits give low values 0.953 | S. cerevisiae deletion strains, locus YLR039C, strain RIC1, hits give low values 1.04 | S. cerevisiae deletion strains, locus YLR058C, strain SHM2, hits give low values 1.03 | S. cerevisiae deletion strains, locus YLR113W, strain HOG1, hits give low values 1.01 | S. cerevisiae deletion strains, locus YLR262C, strain YPT6, hits give low values 1.06 | S. cerevisiae deletion strains, locus YLR268W, strain sec22, hits give low values 1.05 | S. cerevisiae deletion strains, locus YLR342W, strain FKS1 (second series), hits give low values 0.998 | S. cerevisiae deletion strains, locus YLR418C, strain cdc73, hits give low values 0.998 | S. cerevisiae deletion strains, locus YML016C, strain PPZ1, hits give low values 1.02 | S. cerevisiae deletion strains, locus YML032C, strain rad52, hits give low values 1.03 | S. cerevisiae deletion strains, locus YML124C, strain tub3, hits give low values 1.06 | S. cerevisiae deletion strains, locus YMR263W, strain SAP30, hits give low values 1.06 | S. cerevisiae deletion strains, locus YMR307W, strain GAS1, hits give low values 1.05 | S. cerevisiae deletion strains, locus YNL067W, strain RPL9B, hits give low values 1.02 | S. cerevisiae deletion strains, locus YNL128W, strain TEP1, hits give low values 1.05 | S. cerevisiae deletion strains, locus YNL153C, strain GIM3, hits give low values 1.02 | S. cerevisiae deletion strains, locus YNL183C, strain NPR1, hits give low values 0.945 | S. cerevisiae deletion strains, locus YNL233W, strain BNI4, hits give low values 1.03 | S. cerevisiae deletion strains, locus YNL250W, strain rad50, hits give low values 1.04 | S. cerevisiae deletion strains, locus YNL271C, strain bni1, hits give low values 1 | S. cerevisiae deletion strains, locus YNL298W, strain CLA4, hits give low values 1.03 | S. cerevisiae deletion strains, locus YNL322C, strain KRE1, hits give low values 1.05 | S. cerevisiae deletion strains, locus YOL006C, strain TOP1, hits give low values 1.02 | S. cerevisiae deletion strains, locus YOL012C, strain htz1 1.11 | S. cerevisiae deletion strains, locus YOR061W, strain CKA2, hits give low values 1.03 | S. cerevisiae deletion strains, locus YOR069W, strain VPS5, hits give low values 1.03 | S. cerevisiae deletion strains, locus YOR184W, strain ser1, hits give low values 1.01 | S. cerevisiae deletion strains, locus YOR231W, strain MKK1, hits give low values 1.02 | S. cerevisiae deletion strains, locus YPL055C, strain LGE1, hits give low values 1.03 | S. cerevisiae deletion strains, locus YPL241C, strain CIN2, hits give low values 1.05 | S. cerevisiae deletion strains, locus YPL256C, strain CLN2, hits give low values 1.06 | S. cerevisiae deletion strains, locus YPR119W, strain clb2, hits give low values 1.06 | S. cerevisiae deletion strains, strain wtn01, hits give low values 1.02 | S. cerevisiae strains, strain wild type, hits give low values 1.04
